# Reference: the supplement of paper PMC10811239
# Tested on: LEGO organoid PT (PTEN-/-; TP53-/-)
# Test: bioluminescence (viable cell) signal fold change after vs before treatment, normalised to DMSO (ratio); higher = more tumour cell growth / less inhibition
# Details: 10 µM; treatment time 6 days
# Method: (§1)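 Luc2-labelled iPSC-derived glioblastoma-like organoids (LEGOs, genotypes PT = PTEN-/-;TP53-/-, PTCC = plus CDKN2A/B-/-, PTN = plus NF1-/-) were treated with 10 uM drug for 6 days (applied every other day) at 37 C. Bioluminescence imaging was done before treatment and 2 days after the last dose. BLI signals were normalised to the DMSO control on the same day and then to the pre-treatment signal (N=3).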
row,SMILES,bioluminescence
1,Nc1ccn([C@@H]2CS[C@H](CO)O2)c(=O)n1 [Lamivudine],0.906
2,CO[C@H]1/C=C/O[C@@]2(C)Oc3c(C)c(O)c4c(O)c(c(/C=N/N5CCN(C)CC5)c(O)c4c3C2=O)NC(=O)/C(C)=C\C=C\[C@H](C)[C@H](O)[C@@H](C)[C@@H](O)[C@@H](C)[C@H](OC(C)=O)[C@@H]1C [Rifampicin],3.6
3,CN(C/C=C/C#CC(C)(C)C)Cc1cccc2ccccc12 [Terbinafine],0.601
4,CCCCCCCCCC(=O)OCCN1CCN(CCCN2c3ccccc3Sc3ccc(C(F)(F)F)cc32)CC1 [Fluphenazine decanoate],0.875
5,Cc1ccnc2c1NC(=O)c1cccnc1N2C1CC1 [Nevirapine],2.15
6,CC/C(=C(\c1ccccc1)c1ccc(OCCN(C)C)cc1)c1ccccc1.O=C(O)CC(O)(CC(=O)O)C(=O)O [Tamoxifen Z-isomer citrate],0.933
7,CC(C)NCC(O)COc1cccc2ccccc12.Cl (stereo not given) [Propranolol hydrochloride],1.03
8,CC(=O)Nc1ccc(O)cc1 [Acetaminophen],1.19
9,Cl.CN(C)CC\C=C1\c2ccccc2CCc2ccccc12 [Amitriptyline hydrochloride],1.32
10,Cl.Nc1c2c(nc3ccccc13)CCCC2.O [Tacrine hydrochloride hydrate],0.719
11,O=C(c1cc(Cc2n[nH]c(=O)c3ccccc23)ccc1F)N1CCN(C(=O)C2CC2)CC1 [Olaparib],1.23
12,CN[C@H]1CC[C@@H](c2ccc(Cl)c(Cl)c2)c2ccccc21.Cl [Sertraline hydrochloride],0.66

# Tested on: LEGO organoid PTCC (PTEN-/-; TP53-/-; CDKN2A-/-; CDKN2B-/-)
# Test: as above
# Details: 10 µM; treatment time 6 days
# Method: as §1
row,SMILES,bioluminescence
1,CN(C)CCc1c[nH]c2ccc(Cn3cncn3)cc12.O=C(O)c1ccccc1 [Rizatriptan benzoate],1.84
2,CN(C)CCc1c[nH]c2ccc(C[C@H]3COC(=O)N3)cc12 [Zolmitriptan],1.52
3,CC1=C(/C=C/C(C)=C/C=C/C(C)=C/C(=O)O)C(C)(C)CCC1 [Tretinoin],0.531
4,CC(=O)NCCCS(=O)(=O)[O-].CC(=O)NCCCS(=O)(=O)[O-].[Ca+2] [Acamprosate calcium],0.374
5,Cc1ncc([N+](=O)[O-])n1CCO [Metronidazole],0.966
6,C[C@@H](O[C@H]1OCCN(Cc2nc(=O)[nH][nH]2)[C@H]1c1ccc(F)cc1)c1cc(C(F)(F)F)cc(C(F)(F)F)c1 [Aprepitant],0.644
7,C[C@]12CC[C@@H]3c4ccc(O)cc4CC[C@H]3[C@@H]1CC[C@@H]2O [Estradiol],0.435
8,CC(C(=O)O)c1ccc(-c2ccccc2)c(F)c1 (stereo not given) [Flurbiprofen],0.856
9,CC(=O)N[C@@H](CS)C(=O)O [Acetylcysteine],1.21
10,Cc1cc(NS(=O)(=O)c2ccc(N)cc2)no1 [Sulfamethoxazole],1.56
11,Cn1c(=O)c2[nH]cnc2n(C)c1=O [Theophylline],1.2
12,O=C1[N-]C(=O)C(c2ccccc2)(c2ccccc2)N1.[Na+] [Phenytoin sodium],1.45
13,O=C(O)c1cccnc1 [Niacin],2.03
14,Nc1nc(NC2CC2)c2ncn([C@H]3C=C[C@@H](CO)C3)c2n1 [Abacavir],1.46
15,COC(=O)C1=C(C)NC(C)=C(C(=O)OCCN(C)Cc2ccccc2)C1c1cccc([N+](=O)[O-])c1.Cl (stereo not given) [Nicardipine hydrochloride],1.19
16,CCCC(CCC)C(=O)O.CCCC(CCC)C(=O)[O-].[Na+] [Divalproex Sodium],0.404
17,CN1CCN(C2=Nc3cc(Cl)ccc3Nc3ccccc32)CC1 [Clozapine],0.388
18,Cc1nc(Nc2ncc(C(=O)Nc3c(C)cccc3Cl)s2)cc(N2CCN(CCO)CC2)n1 [Dasatinib],0.977
19,Nc1nc2c(ncn2COC(CO)CO)c(=O)[nH]1 [Ganciclovir],1.62

row,SMILES,bioluminescence
1,CCN(CC)CC(=O)Nc1c(C)cccc1C [Xylocaine],1.13
2,CCc1c2c(nc3ccc(OC(=O)N4CCC(N5CCCCC5)CC4)cc13)-c1cc3c(c(=O)n1C2)COC(=O)[C@]3(O)CC.Cl.O.O.O [Irinotecan hydrochloride trihydrate],0.793
3,O=C(O)Cc1ccccc1Nc1c(Cl)cccc1Cl [Diclofenac],1.13
4,Nc1nc2c(ncn2COCCO)c(=O)[nH]1 [Aciclovir],2.16
5,Cc1cnc(NC(=O)C2=C(O)c3ccccc3S(=O)(=O)N2C)s1 [Meloxicam],1.15
6,O.O.O.O.O.O.O.O=C1CN(/N=C/c2ccc(-c3ccc([N+](=O)[O-])cc3)o2)C(=O)[N-]1.O=C1CN(/N=C/c2ccc(-c3ccc([N+](=O)[O-])cc3)o2)C(=O)[N-]1.[Na+].[Na+] [Dantrolene sodium hemiheptahydrate],2.4
7,Clc1ccc2c(c1)C(N1CCNCC1)=Nc1ccccc1O2 [Amoxapine],1.25
8,Nc1ccn([C@@H]2CS[C@H](CO)O2)c(=O)n1 [Lamivudine],0.674
9,CO[C@H]1/C=C/O[C@@]2(C)Oc3c(C)c(O)c4c(O)c(c(/C=N/N5CCN(C)CC5)c(O)c4c3C2=O)NC(=O)/C(C)=C\C=C\[C@H](C)[C@H](O)[C@@H](C)[C@@H](O)[C@@H](C)[C@H](OC(C)=O)[C@@H]1C [Rifampicin],0.603
10,CN(C/C=C/C#CC(C)(C)C)Cc1cccc2ccccc12 [Terbinafine],1.04
11,CCCCCCCCCC(=O)OCCN1CCN(CCCN2c3ccccc3Sc3ccc(C(F)(F)F)cc32)CC1 [Fluphenazine decanoate],2.63
12,Cc1ccnc2c1NC(=O)c1cccnc1N2C1CC1 [Nevirapine],0.901
13,CC/C(=C(\c1ccccc1)c1ccc(OCCN(C)C)cc1)c1ccccc1.O=C(O)CC(O)(CC(=O)O)C(=O)O [Tamoxifen Z-isomer citrate],1.41
14,CC(C)NCC(O)COc1cccc2ccccc12.Cl (stereo not given) [Propranolol hydrochloride],0.672
15,CC(=O)Nc1ccc(O)cc1 [Acetaminophen],0.686
16,Cl.CN(C)CC\C=C1\c2ccccc2CCc2ccccc12 [Amitriptyline hydrochloride],0.794
17,Cl.Nc1c2c(nc3ccccc13)CCCC2.O [Tacrine hydrochloride hydrate],0.819
18,O=C(c1cc(Cc2n[nH]c(=O)c3ccccc23)ccc1F)N1CCN(C(=O)C2CC2)CC1 [Olaparib],1.32
19,CN[C@H]1CC[C@@H](c2ccc(Cl)c(Cl)c2)c2ccccc21.Cl [Sertraline hydrochloride],0.888
